Experimental data reported in PubChem BioAssay AID1117319 (Southern Research Institute, 2015).
The whole screen tested about 260,000 compounds, of which about 1,500 (0.58%) were called active. Not shown: some 5% with an inconclusive outcome.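 The calls were made as follows: active = inhibition above a set limit at one or more doses, reproduced on every date tested; inconclusive = results disagree between test dates, or hit never tested in dose response; inactive = the rest.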 The list is a sample of the results. Results with a measured potency or affinity are listed apart.

What follows are compounds tested against Virion infectivity factor (Human immunodeficiency virus type 1 group M subtype B (isolate BH10)) + Virion infectivity factor (Human immunodeficiency virus type 1 group M subtype B (isolate BRU/LAI)) + Virion infectivity factor (Human immunodeficiency virus type 1 group M subtype B (isolate PCV12)) + Virion infectivity factor (Human immunodeficiency virus type 1 group M subtype B (isolate HXB2)) + DNA dC->dU-editing enzyme APOBEC-3G (Homo sapiens) (UniProt P69720+P69721+P69722+P69723+Q9HC16) (assay: HIV-1 Vif–A3G interaction blockers – biochemical, TR-FRET, GST-Vif 1-94, biotin-A3G peptide, dose response retest, primary screen (AID 1117319;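 also: Vif residues 1-94 fused to GST binding biotinylated APOBEC3G peptide 110-148; 0% = full assay without inhibitor and 100% = GST in place of GST-Vif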)). Details: TR-FRET GST-Vif / biotin-A3G peptide binding; stronger effect = higher value.

inhibition, inactive:
COC(=O)c1ccc(Cn2nc(C)c(Cl)c2C)o1 3.48%, Clc1cccc(CON/C=N/c2ncnc3sccc23)c1 -6.38%, CC(=O)Nc1ccccc1OCC(=O)NCCC1=CCCCC1 -8.53%, CCN(CC)c1ccc2c(C)c(Cl)c(=O)oc2c1 -11.9%, CCN(CC)c1ccc2cc(C=O)c(=O)oc2c1 24.5%, CC(C)N=C1SCC(C)(/C=N/O)S1 (stereo not drawn) 5.98%, O=C1[C@@H]2C(Cc3ccc(O)cc3)NC3(C(=O)Nc4ccc(F)cc43)[C@@H]2C(=O)N1c1ccccc1 (stereo partly drawn) -9.27%, O=C1[C@@H]2[C@H](Cc3ccc(O)cc3)N[C@]3(C(=O)Nc4ccccc43)[C@@H]2C(=O)N1c1ccc(F)cc1 3.97%, CCN=C1SC(CC(N)=O)C(=O)N1CC (stereo not drawn) 9.83%, Cc1nc(N2CCN(C(=O)c3ccco3)CC2)nc2c1C(=O)CC(C)C2 (stereo not drawn) -2.42%, COc1ccc(Cl)cc1NC(=O)c1cnccn1 3.9%, Cc1nc(N)c(C#N)c(-c2ccc3c(c2)OCO3)c1C -4.59%, Cc1[nH]c2ccccc2c1C(=O)CSc1nc2ccccc2[nH]1 30.3%, Cc1c(C)n(C(=O)CSc2ncn[nH]2)c2ccccc12 -2.61%, CC(=O)c1ccc(NC(=O)c2cnn3ccccc23)cc1 1.77%, CSc1cccc(NC(=O)c2cnn3ccccc23)c1 1.6%, COc1ccc(N2CCN(C(=O)CSc3ncn[nH]3)CC2)cc1 7.54%, COc1ccc(-n2nnnc2/C=C/Nc2cc(C(F)(F)F)ccc2OC)cc1 -7.87%, C=C(C1=CCN(S(=O)C(C)(C)C)[C@H]1CCO)c1ccccc1 (stereo partly drawn) -5.4%, Cc1nc2nc(C)c(CCC(=O)N3CCN(c4ccccn4)CC3)c(C)n2n1 8.31%, Cc1nc2cc(-c3ccccc3)nn2c(C)c1CCC(=O)N1CCN(c2ccccc2)CC1 -3.02%, Cc1ccc(/C=N/n2cnc3sc4c(c3c2=O)CCCC4)o1 8.22%, CCN(C(=S)Nc1cccnc1)c1ccccc1 -9.76%, CC(C)N(C(=S)Nc1cccnc1)c1ccccc1 4.04%, O=[N+]([O-])c1ccccc1N/N=C/c1ccc2c(c1)OCO2 26.8%, Cc1c(-c2ccccc2)nc2ccccc2c1C(=O)NCc1cccs1 10.6%, COc1cc(NC(=O)c2cnn3c(C)cc(C)nc23)c(OC)cc1Cl 0.24%, Cc1ccc(NC(=O)c2cc3nc(C)cc(C)n3n2)cc1 3.27%
